In the supplement of paper PMC9023506:
Where a name gives a salt, the structure may show the parent alone.

system: Danio rerio larvae (5 dpf); experiment: optomotor response to fast red moving lines, difference vs DMSO (percentage points (treated minus DMSO)); higher = more of the behaviour than the DMSO vehicle control; details: 10 µM; exposure time: 3 h pre-incubation + 3 h imaging
Method: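 5-dpf wild-type zebrafish larvae were imaged in 96-well plates. They were treated with 190 Tocris FDA-approved drugs at 10 µM (1 µl/ml DMSO) for 3 h before and 3 h during imaging at 28.5 °C, 48 larvae per drug. Automated image analysis gave % time moving and optomotor responses. Values are drug group mean minus DMSO vehicle mean (n=844), in percentage points, for 10 behaviours.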

| Compound | optomotor response |
| --- | --- |
| CCOc1nc2cccc(C(=O)O)c2n1Cc1ccc(-c2ccccc2-c2noc(=O)[nH]2)cc1 [Azilsartan] | -3.36 |
| Cc1ccc(O)c([C@H](CCN(C(C)C)C(C)C)c2ccccc2)c1 [Tolterodine L-tartrate] | 2.15 |
| CCOC(=O)C1=C(COCCN)NC(C)=C(C(=O)OC)C1c1ccccc1Cl (stereo not given) [Amlodipine besylate] | 7.5 |
| CCOC(=O)[C@H](CCc1ccccc1)N[C@@H](C)C(=O)N1[C@H](C(=O)O)C[C@@H]2CCC[C@@H]21 [Ramipril] | -1.3 |
| CN[C@H]1CC[C@@H](c2ccc(Cl)c(Cl)c2)c2ccccc21 [Sertraline hydrochloride] | -8.12 |
| C=C1[C@H](CO)[C@@H](O)C[C@@H]1n1cnc2c(=O)[nH]c(N)nc21 [Entecavir] | -0.927 |
| CC(c1cc2ccccc2s1)N(O)C(N)=O (stereo not given) [Zileuton] | -16.8 |
| CCC(=O)O[C@]1(C(=O)SCF)[C@H](C)C[C@H]2[C@@H]3C[C@H](F)C4=CC(=O)C=C[C@]4(C)[C@@]3(F)[C@@H](O)C[C@@]21C [Fluticasone propionate] | -7.85 |
| CC1CNc2c(cccc2S(=O)(=O)N[C@@H](CCCNC(=N)N)C(=O)N2CC[C@@H](C)C[C@@H]2C(=O)O)C1 (stereo not given in full) [Argatroban] | -3.36 |
| COc1ccccc1OCCNCC(O)COc1cccc2[nH]c3ccccc3c12 (stereo not given) [Carvedilol] | -10.6 |
| CC#C[C@]1(O)CC[C@H]2[C@@H]3CCC4=CC(=O)CCC4=C3[C@@H](c3ccc(N(C)C)cc3)C[C@@]21C [Mifepristone] | -1.97 |
| CCCCc1nc(Cl)c(CO)n1Cc1ccc(-c2ccccc2-c2nnn[nH]2)cc1 [Losartan potassium] | -3.43 |
| CN(CCOc1ccc(NS(C)(=O)=O)cc1)CCc1ccc(NS(C)(=O)=O)cc1 [Dofetilide] | 2.79 |
| N[C@@H]1[C@H]2CN(c3nc4c(cc3F)c(=O)c(C(=O)O)cn4-c3ccc(F)cc3F)C[C@@H]12 [Trovafloxacin mesylate] | -4.84 |
| CC(=O)Oc1ccccc1C(=O)O [Aspirin] | -7.85 |
| C/C(O)=C(\C#N)C(=O)Nc1ccc(C(F)(F)F)cc1 [Teriflunomide] | -7.56 |
| CC/C(=C(\c1ccccc1)c1ccc(OCCN(C)C)cc1)c1ccccc1 [Tamoxifen citrate] | -8.84 |
| Cc1cccc(C)c1OCC(C)N (stereo not given) [Mexiletine hydrochloride] | 0.599 |
| Cc1ccccc1C(=O)Nc1ccc(C(=O)N2CCCC(O)c3cc(Cl)ccc32)c(C)c1 (stereo not given) [Tolvaptan] | 2.23 |
| Nc1cc(N2CCCCC2)nc(N)[n+]1[O-] [Minoxidil] | 2.09 |

| Compound | optomotor response |
| --- | --- |
| CCOC(=O)[C@H](CCc1ccccc1)N[C@H]1CCc2ccccc2N(CC(=O)O)C1=O [Benazepril hydrochloride] | -1.29 |
| C#C[C@]1(O)CC[C@H]2[C@@H]3CCC4=CC(=O)CC[C@@H]4[C@H]3CC[C@@]21CC [Levonorgestrel] | 9.62 |
| COc1ccccc1Oc1c(NS(=O)(=O)c2ccc(C(C)(C)C)cc2)nc(-c2ncccn2)nc1OCCO [Bosentan] | 0.298 |
| O=C(NCC1CCCCN1)c1cc(OCC(F)(F)F)ccc1OCC(F)(F)F (stereo not given) [Flecainide acetate] | 1.94 |
| CN1CCN2c3ncccc3Cc3ccccc3C2C1 (stereo not given) [Mirtazapine] | -5.17 |
| COc1cc2ncnc(Nc3ccc(F)c(Cl)c3)c2cc1OCCCN1CCOCC1 [Iressa] | 8.7 |
| COc1ccc([C@@H]2Sc3ccccc3N(CCN(C)C)C(=O)[C@@H]2OC(C)=O)cc1 [Diltiazem hydrochloride] | -0.971 |
| N#Cc1ccc2[nH]cc(CCCCN3CCN(c4ccc5oc(C(N)=O)cc5c4)CC3)c2c1 [Vilazodone hydrochloride] | -38.2 |
| Cc1ccc(NC(=O)c2ccc(CN3CCN(C)CC3)cc2)cc1Nc1nccc(-c2cccnc2)n1 [Imatinib mesylate] | 1.11 |
| CO[C@H]1/C=C/O[C@@]2(C)Oc3c(C)c(O)c4c(O)c(c5c(nc6cc(C)ccn65)c4c3C2=O)NC(=O)/C(C)=C\C=C\[C@H](C)[C@H](O)[C@@H](C)[C@@H](O)[C@@H](C)[C@H](OC(C)=O)[C@@H]1C [Rifaximin] | -3.87 |
| COc1cccc2c1C(=O)c1c(O)c3c(c(O)c1C2=O)C[C@@](O)(C(=O)CO)C[C@@H]3O[C@H]1C[C@H](N)[C@H](O)[C@H](C)O1 [Doxorubicin hydrochloride] | 6.53 |
| CC(C)[C@H]1CC[C@H](C(=O)N[C@H](Cc2ccccc2)C(=O)O)CC1 [Nateglinide] | -0.789 |
| COc1ccc(C[C@@H](C)NC[C@H](O)c2ccc(O)c(NC=O)c2)cc1 [Arformoterol tartrate] | -17.7 |
| CCCCCCCCc1ccc(CCC(N)(CO)CO)cc1 | 10.4 |
| CCCN(CCC)S(=O)(=O)c1ccc(C(=O)O)cc1 [Probenecid] | -11.6 |
| CC[C@H]1OC(=O)[C@H](C)[C@@H](O[C@H]2C[C@@](C)(OC)[C@@H](O)[C@H](C)O2)[C@H](C)[C@@H](O[C@@H]2O[C@H](C)C[C@H](N(C)C)[C@H]2O)[C@](C)(O)C[C@@H](C)CN(C)[C@H](C)[C@@H](O)[C@]1(C)O [Azithromycin] | -9.96 |
| CN1CC(=O)N2[C@H](c3ccc4c(c3)OCO4)c3[nH]c4ccccc4c3C[C@@H]2C1=O [Tadalafil] | -10.2 |
| O=c1[nH]c(=O)n([C@H]2C[C@H](O)[C@@H](CO)O2)cc1C(F)(F)F [Trifluorothymidine] | -0.769 |
| CC(=O)S[C@@H]1CC2=CC(=O)CC[C@]2(C)[C@H]2CC[C@@]3(C)[C@@H](CC[C@@]34CCC(=O)O4)[C@H]12 [Spironolactone] | -11.3 |
| CCCCC1=NC2(CCCC2)C(=O)N1Cc1ccc(-c2ccccc2-c2nnn[nH]2)cc1 [Irbesartan] | -14.6 |
